From the supplement of paper PMC10849652
About 7,900 targets were measured; listed, in parts, are those with a hit and a random draw of the rest. About 0.6% of all pairs of compound and target were hits.

How the values were obtained:
Assay in all cases: log2 fold change, soluble protein after heating vs DMSO (PISA); higher = thermal stabilisation; K562 cells, 10 uM, 30 min; active = over 0.2 and 3.5 SD of the protein, either way, in both replicates (recomputed)
[1] = compound: NC(=O)Nc1cc(-c2cccc(F)c2)sc1C(=O)N[C@H]1CCCNC1
Procedure, shortened: (§1)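 Soluble protein was defined as the supernatant after 21,000xg for 90 min. It came from K562 cells at 2×10^6 cells/mL given 10 μM compound for 30 min, heated in aliquots for 3 min across 48°C-58°C, pooled, and extracted in PBS with 0.5% NP-40 at 4°C, and was quantified by TMTpro 16plex LC-MS/MS with equalised channel sums. Thermal stability against control samples, from duplicates, is reported as log2 fold change.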

[2] = compound: NC(=O)c1cnc(N[C@@H]2CCCC[C@@H]2N)nc1Nc1cccc(-n2nccn2)c1
Procedure, shortened: as §1

[3] = compound: NC1(c2ccc(-c3nc4ccn5c(=O)[nH]nc5c4cc3-c3ccccc3)cc2)CCC1
Procedure, shortened: as §1

[4] = compound: NCC(=O)Nc1ccc(-n2nc(C(F)(F)F)cc2-c2ccc3c(ccc4ccccc43)c2)cc1
Procedure, shortened: as §1

entinostat = compound: Nc1ccccc1NC(=O)c1ccc(CNC(=O)OCc2cccnc2)cc1 [entinostat]
Procedure, shortened: as §1

vorinostat = compound: O=C(CCCCCCC(=O)Nc1ccccc1)NO [vorinostat]
Procedure, shortened: as §1

citarinostat = compound: O=C(CCCCCCNC(=O)c1cnc(N(c2ccccc2)c2ccccc2Cl)nc1)NO [citarinostat]
Procedure, shortened: as §1

silmitasertib = compound: O=C(O)c1ccc2c(c1)nc(Nc1cccc(Cl)c1)c1ccncc12 [silmitasertib]
Procedure, shortened: as §1

[5] = compound: O=C1NC(=O)C(c2cnc3ccccn23)=C1c1cn2c3c(cc(F)cc13)CN(C(=O)N1CCCCC1)CC2
Procedure, shortened: as §1

[6] = compound: c1cc(OCCN2CCCCC2)cc(-c2n[nH]c3ccc(-c4nnc[nH]4)cc23)c1
Procedure, shortened: as §1

Measured: log2 fold change

LARP7 isoform 3 (UniProt Q4G0J3)
Sequence of UniProt Q4G0J3 (Q4G0J3 whole entry, looked up): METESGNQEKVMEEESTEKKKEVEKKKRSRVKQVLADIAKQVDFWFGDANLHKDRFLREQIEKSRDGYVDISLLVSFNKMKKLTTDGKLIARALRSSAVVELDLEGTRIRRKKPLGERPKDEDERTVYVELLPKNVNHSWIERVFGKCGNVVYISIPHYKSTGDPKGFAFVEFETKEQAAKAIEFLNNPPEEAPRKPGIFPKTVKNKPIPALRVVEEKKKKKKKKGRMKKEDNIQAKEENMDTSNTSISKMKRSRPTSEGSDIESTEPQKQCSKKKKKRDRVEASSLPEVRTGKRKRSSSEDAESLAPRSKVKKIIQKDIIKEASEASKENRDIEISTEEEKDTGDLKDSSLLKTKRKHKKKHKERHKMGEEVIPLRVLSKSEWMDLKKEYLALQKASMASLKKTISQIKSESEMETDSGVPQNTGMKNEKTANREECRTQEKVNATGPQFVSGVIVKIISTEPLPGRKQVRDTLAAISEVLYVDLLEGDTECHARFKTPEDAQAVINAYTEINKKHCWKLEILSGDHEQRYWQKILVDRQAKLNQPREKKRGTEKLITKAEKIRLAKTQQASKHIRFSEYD
inactive: [1] -0.011 | [2] -0.116 | [3] -0.129 | [4] -0.019 | entinostat -0.007 | vorinostat 0.082 | citarinostat 0.043 | silmitasertib 0.03 | [5] -0.034 | [6] -0.065

MAIP1 (UniProt Q8WWC4)
inactive: [1] -0.061 | [2] -0.06 | [3] -0.129 | [4] -0.009 | entinostat -0.015 | vorinostat 0.017 | citarinostat 0.076 | silmitasertib -0.012 | [5] -0.085 | [6] -0.012

MCU (UniProt Q8NE86)
Sequence of UniProt Q8NE86 (Q8NE86 whole entry, looked up): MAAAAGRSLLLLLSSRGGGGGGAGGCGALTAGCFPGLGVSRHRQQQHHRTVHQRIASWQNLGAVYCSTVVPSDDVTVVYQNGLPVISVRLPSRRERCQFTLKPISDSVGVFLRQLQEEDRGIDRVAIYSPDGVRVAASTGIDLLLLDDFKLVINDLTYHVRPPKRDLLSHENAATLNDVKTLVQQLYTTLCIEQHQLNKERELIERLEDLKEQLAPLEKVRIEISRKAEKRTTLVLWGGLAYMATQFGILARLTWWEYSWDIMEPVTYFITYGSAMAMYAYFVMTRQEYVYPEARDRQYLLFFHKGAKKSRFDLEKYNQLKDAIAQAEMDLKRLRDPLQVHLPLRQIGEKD
inactive: [1] 0.005 | [2] -0.059 | [3] -0.142 | [4] -0.131 | entinostat 0.034 | vorinostat -0.013 | citarinostat 0.075 | silmitasertib -0.007 | [5] -0.034 | [6] -0.052

LMF2 (UniProt Q9BU23)
inactive: [1] -0.008 | [2] -0.001 | [3] -0.057 | [4] -0.089 | entinostat -0.006 | vorinostat 0.116 | citarinostat -0.068 | silmitasertib 0.008 | [5] -0.016 | [6] 0.046

LEMD2 (UniProt Q8NC56)
inactive: [1] 0.008 | [2] -0.139 | [3] -0.112 | [4] -0.157 | entinostat 0.004 | vorinostat 0.04 | citarinostat 0.058 | silmitasertib -0.044 | [5] -0.02 | [6] -0.046

IGF2R (UniProt P11717)
inactive: [1] -0.032 | [2] 0.03 | [4] 0.006 | entinostat -0.008 | vorinostat 0 | citarinostat 0.07 | silmitasertib 0.021 | [5] -0.063 | [6] -0.184
active: [3] -0.546

MFSD1 isoform 6 (UniProt Q9H3U5)
Sequence of UniProt Q9H3U5 (Q9H3U5 whole entry, looked up): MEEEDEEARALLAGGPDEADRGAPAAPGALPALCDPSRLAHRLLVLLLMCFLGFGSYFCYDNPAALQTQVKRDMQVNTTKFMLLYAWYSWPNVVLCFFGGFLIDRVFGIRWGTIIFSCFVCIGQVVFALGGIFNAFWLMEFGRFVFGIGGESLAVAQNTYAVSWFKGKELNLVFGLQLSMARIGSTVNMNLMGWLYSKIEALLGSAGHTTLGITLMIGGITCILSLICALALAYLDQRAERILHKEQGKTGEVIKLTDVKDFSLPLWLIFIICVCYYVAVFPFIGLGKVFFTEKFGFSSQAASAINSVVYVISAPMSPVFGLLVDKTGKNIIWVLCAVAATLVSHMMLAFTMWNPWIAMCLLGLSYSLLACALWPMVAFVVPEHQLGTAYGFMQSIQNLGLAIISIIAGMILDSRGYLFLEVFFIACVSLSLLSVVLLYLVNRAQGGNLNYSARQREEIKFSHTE
active: [3] -0.308
inactive: [1] 0.02 | [2] -0.066 | [4] -0.098 | entinostat -0.019 | vorinostat -0.053 | citarinostat 0.03 | silmitasertib -0.008 | [5] 0.067 | [6] 0.043

LRRFIP1 (UniProt Q32MZ4)
inactive: [1] -0.027 | [2] 0.015 | [3] 0.056 | [4] 0.024 | entinostat -0.042 | vorinostat -0.079 | citarinostat -0.007 | silmitasertib 0.049 | [5] 0.01 | [6] -0.013

METTL18 (UniProt O95568)
Sequence of UniProt O95568 (O95568 whole entry, looked up): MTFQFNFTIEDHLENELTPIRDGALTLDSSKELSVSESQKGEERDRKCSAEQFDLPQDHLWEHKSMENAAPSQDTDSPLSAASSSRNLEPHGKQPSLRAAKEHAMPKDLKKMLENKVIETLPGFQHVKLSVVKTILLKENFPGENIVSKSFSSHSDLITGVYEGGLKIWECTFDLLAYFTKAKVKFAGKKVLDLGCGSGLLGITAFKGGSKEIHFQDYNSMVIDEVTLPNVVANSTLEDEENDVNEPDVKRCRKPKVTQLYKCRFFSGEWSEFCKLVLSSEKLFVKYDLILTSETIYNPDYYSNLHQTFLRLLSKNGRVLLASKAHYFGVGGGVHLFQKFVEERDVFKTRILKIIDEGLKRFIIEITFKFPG
inactive: [1] -0.028 | [2] 0.008 | [3] -0.034 | [4] 0.023 | entinostat -0.02 | vorinostat 0.041 | citarinostat -0.046 | silmitasertib 0.03 | [5] 0 | [6] -0.016

LRPPRC (UniProt P42704)
inactive: [1] -0.249 | [2] -0.291 | [3] -0.676 | [4] -0.272 | entinostat 0.479 | vorinostat 0.289 | citarinostat 0.203 | silmitasertib 0.033 | [5] -0.383 | [6] -0.128

MAP2K2 (UniProt P36507)
Sequence of UniProt P36507 (P36507 whole entry, looked up): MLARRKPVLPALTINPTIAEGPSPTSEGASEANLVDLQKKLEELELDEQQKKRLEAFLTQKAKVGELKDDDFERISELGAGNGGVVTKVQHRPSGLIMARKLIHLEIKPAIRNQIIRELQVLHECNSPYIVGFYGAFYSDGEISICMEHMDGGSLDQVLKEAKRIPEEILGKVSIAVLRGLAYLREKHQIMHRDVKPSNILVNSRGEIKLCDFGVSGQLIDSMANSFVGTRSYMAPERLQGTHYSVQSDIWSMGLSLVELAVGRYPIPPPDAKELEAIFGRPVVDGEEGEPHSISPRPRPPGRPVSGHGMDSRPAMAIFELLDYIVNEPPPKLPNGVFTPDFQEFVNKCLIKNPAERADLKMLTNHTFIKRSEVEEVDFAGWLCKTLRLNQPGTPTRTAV
inactive: [1] 0 | [2] -0.042 | [3] -0.023 | [4] -0.003 | entinostat 0.061 | vorinostat 0.039 | citarinostat -0.051 | silmitasertib -0.098 | [5] -0.055 | [6] -0.018

ITPRIP (UniProt Q8IWB1)
active: [3] -0.373
inactive: [1] -0.041 | [2] -0.031 | [4] -0.021 | entinostat -0.01 | vorinostat -0.08 | citarinostat -0.076 | silmitasertib -0.009 | [5] 0.019 | [6] -0.06

KIF2C (UniProt Q99661)
inactive: [1] -0.024 | [2] 0 | [3] -0.053 | [4] -0.068 | entinostat 0.095 | vorinostat 0.122 | citarinostat 0.156 | silmitasertib -0.009 | [5] -0.005 | [6] -0.001

MCL1 (UniProt Q07820)
inactive: [1] -0.074 | [2] -0.33 | [3] -0.093 | [4] -0.039 | entinostat 0.072 | vorinostat 0.011 | citarinostat -0.079 | silmitasertib 0.034 | [5] -0.112 | [6] 0.142

MAST4 (UniProt O15021)
Sequence of UniProt O15021 (O15021 whole entry, looked up): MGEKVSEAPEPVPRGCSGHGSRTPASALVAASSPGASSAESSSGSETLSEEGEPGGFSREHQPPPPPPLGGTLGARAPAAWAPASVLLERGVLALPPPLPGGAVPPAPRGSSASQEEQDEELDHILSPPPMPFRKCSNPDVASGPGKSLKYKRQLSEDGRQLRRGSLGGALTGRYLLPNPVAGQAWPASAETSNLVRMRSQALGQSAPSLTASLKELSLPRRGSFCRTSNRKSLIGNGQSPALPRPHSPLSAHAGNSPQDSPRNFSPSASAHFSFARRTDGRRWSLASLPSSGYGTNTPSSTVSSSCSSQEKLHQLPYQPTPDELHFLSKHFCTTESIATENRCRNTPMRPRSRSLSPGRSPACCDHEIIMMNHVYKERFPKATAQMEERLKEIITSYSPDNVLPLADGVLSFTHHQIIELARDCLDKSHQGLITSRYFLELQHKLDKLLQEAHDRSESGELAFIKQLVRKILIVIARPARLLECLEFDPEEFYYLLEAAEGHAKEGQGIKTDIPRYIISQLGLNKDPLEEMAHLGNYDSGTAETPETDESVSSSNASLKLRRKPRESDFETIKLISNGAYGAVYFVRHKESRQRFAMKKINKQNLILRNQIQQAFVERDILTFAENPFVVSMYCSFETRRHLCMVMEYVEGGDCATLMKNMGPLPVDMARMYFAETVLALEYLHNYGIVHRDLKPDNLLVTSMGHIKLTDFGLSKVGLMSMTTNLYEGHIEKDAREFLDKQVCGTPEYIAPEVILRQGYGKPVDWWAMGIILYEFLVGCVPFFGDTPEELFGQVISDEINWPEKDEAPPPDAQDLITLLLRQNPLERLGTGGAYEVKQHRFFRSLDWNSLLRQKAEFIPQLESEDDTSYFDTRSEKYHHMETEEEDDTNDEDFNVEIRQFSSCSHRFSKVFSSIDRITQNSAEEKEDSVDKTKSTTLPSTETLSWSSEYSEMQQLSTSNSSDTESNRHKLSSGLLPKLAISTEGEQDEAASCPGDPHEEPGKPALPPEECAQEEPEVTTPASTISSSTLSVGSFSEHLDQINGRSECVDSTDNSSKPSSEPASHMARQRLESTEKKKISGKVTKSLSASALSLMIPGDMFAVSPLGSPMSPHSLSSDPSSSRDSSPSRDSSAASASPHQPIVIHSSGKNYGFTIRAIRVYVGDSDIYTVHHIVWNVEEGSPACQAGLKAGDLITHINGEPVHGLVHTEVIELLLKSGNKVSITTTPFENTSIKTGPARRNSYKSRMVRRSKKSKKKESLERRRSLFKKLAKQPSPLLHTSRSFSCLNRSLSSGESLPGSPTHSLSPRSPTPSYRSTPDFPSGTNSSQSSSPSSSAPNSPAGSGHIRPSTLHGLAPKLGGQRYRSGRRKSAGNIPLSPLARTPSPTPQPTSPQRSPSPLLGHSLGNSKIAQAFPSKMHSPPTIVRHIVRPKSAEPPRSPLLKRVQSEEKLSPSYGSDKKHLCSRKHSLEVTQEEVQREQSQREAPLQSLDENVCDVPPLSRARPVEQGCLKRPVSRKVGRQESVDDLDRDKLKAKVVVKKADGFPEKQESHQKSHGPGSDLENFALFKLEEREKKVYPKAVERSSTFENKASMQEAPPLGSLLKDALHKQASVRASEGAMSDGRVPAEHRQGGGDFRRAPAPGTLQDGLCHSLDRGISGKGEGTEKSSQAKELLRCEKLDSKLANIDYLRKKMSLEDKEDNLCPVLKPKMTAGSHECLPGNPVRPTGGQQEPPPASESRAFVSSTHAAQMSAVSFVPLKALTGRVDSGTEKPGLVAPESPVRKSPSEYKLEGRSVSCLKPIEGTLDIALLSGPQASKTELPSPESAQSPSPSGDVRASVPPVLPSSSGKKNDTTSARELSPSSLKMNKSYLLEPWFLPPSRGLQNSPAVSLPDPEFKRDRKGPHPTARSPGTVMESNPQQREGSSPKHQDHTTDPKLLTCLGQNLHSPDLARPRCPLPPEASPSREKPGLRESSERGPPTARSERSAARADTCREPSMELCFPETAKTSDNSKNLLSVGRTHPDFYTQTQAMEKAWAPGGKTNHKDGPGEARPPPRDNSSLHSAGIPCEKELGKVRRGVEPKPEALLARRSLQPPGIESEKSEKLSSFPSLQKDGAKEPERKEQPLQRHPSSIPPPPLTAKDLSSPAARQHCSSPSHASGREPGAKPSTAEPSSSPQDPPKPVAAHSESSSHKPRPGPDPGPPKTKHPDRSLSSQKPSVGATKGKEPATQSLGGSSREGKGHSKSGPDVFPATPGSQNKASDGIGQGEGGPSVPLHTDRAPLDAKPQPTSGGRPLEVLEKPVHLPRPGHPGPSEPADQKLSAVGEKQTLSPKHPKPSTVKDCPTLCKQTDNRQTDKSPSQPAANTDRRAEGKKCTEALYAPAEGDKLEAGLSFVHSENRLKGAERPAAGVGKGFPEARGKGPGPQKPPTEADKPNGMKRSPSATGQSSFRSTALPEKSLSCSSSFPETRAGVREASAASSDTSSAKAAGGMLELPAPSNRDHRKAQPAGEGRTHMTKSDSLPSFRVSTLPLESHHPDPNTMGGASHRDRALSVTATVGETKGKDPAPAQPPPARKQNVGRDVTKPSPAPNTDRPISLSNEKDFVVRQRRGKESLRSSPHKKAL
inactive: [1] -0.217 | [2] -0.038 | [3] -0.298 | [4] -0.115 | entinostat 0.085 | vorinostat 0.045 | citarinostat 0.135 | silmitasertib -0.053 | [5] 0.051 | [6] -0.151

ILF2 (UniProt Q12905)
inactive: [1] -0.02 | [2] 0.024 | [3] 0.121 | [4] 0.109 | entinostat -0.049 | vorinostat -0.059 | citarinostat -0.037 | silmitasertib 0.13 | [5] 0.378 | [6] -0.18

IRF2BPL (UniProt Q9H1B7)
inactive: [1] 0.032 | [2] 0.011 | [3] 0.013 | [4] -0.004 | entinostat -0.024 | vorinostat 0.007 | citarinostat -0.001 | silmitasertib 0.027 | [6] -0.03
active: [5] -0.218

INPP1 (UniProt P49441)
inactive: [1] -0.11 | [2] -0.035 | [3] -0.108 | [4] -0.036 | entinostat -0.089 | vorinostat -0.066 | citarinostat 0.024 | silmitasertib -0.042 | [5] 0.023 | [6] -0.039

KIF3B (UniProt O15066)
inactive: [1] -0.016 | [2] -0.029 | [3] -0.091 | [4] -0.128 | entinostat -0.016 | vorinostat -0.179 | citarinostat 0.053 | silmitasertib -0.086 | [5] -0.112 | [6] 0.215

KHDC4 (UniProt Q7Z7F0)
inactive: [1] -0.017 | [2] -0.003 | [3] -0.078 | [4] -0.034 | entinostat 0.009 | vorinostat 0.028 | citarinostat 0.08 | silmitasertib 0.01 | [5] -0.155 | [6] -0.052

IWS1 (UniProt Q96ST2)
inactive: [1] -0.049 | [2] 0.034 | [3] -0.028 | [4] -0.171 | entinostat 0.012 | vorinostat -0.008 | citarinostat -0.059 | silmitasertib 0.054 | [5] -0.032 | [6] 0

MAPRE3 (UniProt Q9UPY8)
Sequence of UniProt Q9UPY8 (Q9UPY8 whole entry, looked up): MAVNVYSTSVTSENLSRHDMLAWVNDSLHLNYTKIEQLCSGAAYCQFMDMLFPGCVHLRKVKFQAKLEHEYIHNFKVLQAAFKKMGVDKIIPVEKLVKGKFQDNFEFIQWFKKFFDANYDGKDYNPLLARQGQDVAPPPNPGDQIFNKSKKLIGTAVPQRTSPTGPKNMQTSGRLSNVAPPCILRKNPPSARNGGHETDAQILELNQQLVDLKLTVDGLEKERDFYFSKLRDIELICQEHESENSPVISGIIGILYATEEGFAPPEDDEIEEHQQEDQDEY
inactive: [1] -0.002 | [2] -0.053 | [3] -0.112 | [4] -0.052 | entinostat 0.066 | vorinostat 0.002 | citarinostat 0.049 | silmitasertib 0.004 | [5] -0.087 | [6] -0.04

MED16 (UniProt Q9Y2X0)
inactive: [1] 0.108 | [2] 0.021 | [3] -0.005 | [4] -0.044 | entinostat -0.047 | vorinostat 0.107 | citarinostat -0.094 | silmitasertib 0.026 | [5] 0.06 | [6] -0.117

KLHDC4 (UniProt Q8TBB5)
inactive: [1] 0.013 | [2] -0.006 | [3] 0.224 | [4] -0.105 | entinostat -0.055 | vorinostat -0.014 | citarinostat 0.042 | silmitasertib -0.003 | [5] 0.125 | [6] -0.036

KTN1 (UniProt Q86UP2)
inactive: [1] 0.036 | [2] 0.06 | [3] 0.035 | [4] -0.038 | entinostat 0.05 | vorinostat 0.027 | citarinostat 0.033 | silmitasertib 0.06 | [5] 0.148 | [6] -0.189

KDM5D isoform 3 (UniProt Q9BY66)
inactive: [1] -0.038 | [2] -0.012 | [3] -0.134 | [4] -0.025 | entinostat 0.135 | vorinostat 0.006 | citarinostat 0.198 | silmitasertib 0.176 | [5] 0 | [6] -0.096

IRF3 (UniProt Q14653)
active: [1] 0.221
inactive: [2] -0.021 | [3] -0.021 | [4] -0.022 | entinostat -0.078 | vorinostat 0.06 | citarinostat 0.028 | silmitasertib -0.044 | [5] -0.047 | [6] -0.028

L2HGDH (UniProt Q9H9P8)
inactive: [1] -0.035 | [2] -0.026 | [3] -0.145 | [4] 0.007 | entinostat -0.012 | vorinostat -0.014 | citarinostat 0.029 | silmitasertib 0.15 | [5] -0.053 | [6] 0.029

MFN2 (UniProt O95140)
inactive: [1] -0.081 | [2] -0.088 | [3] -0.104 | [4] -0.168 | entinostat 0.014 | vorinostat -0.019 | citarinostat -0.021 | silmitasertib -0.024 | [5] -0.019 | [6] -0.008

JMJD6 isoform 3 (UniProt Q6NYC1)
inactive: [1] 0.01 | [2] -0.057 | [3] -0.068 | [4] -0.019 | entinostat 0.039 | vorinostat 0.048 | citarinostat 0.064 | silmitasertib 0.081 | [5] -0.061 | [6] -0.014
